Measurements taken from ChEMBL document CHEMBL3988442, “University of Dundee, Small-Polar-MMV Screening Library” (2021).
The campaign covered roughly 69,000 compounds. About 1,000 (1.4%) showed an effect of 50% or more. This is one part of a sample in which strong results are shown more often than they occur.

Tested on: Leishmania donovani
Test: Leishmania intramacrophage assay
Type: functional, organism-based
Design: scale not given: in the data most compounds retested in dose-response had high values

## CNC(=O)C1CN(Cc2ccc(C#N)cc2F)c2ccccc2O1 (stereo not given)
30.3 µM, […]
  Percent Effect: 34.5%

## CS(=O)(=O)N1CCC2(CC1)CC(NCc1ccco1)c1ccccc12.O=C(O)C(F)(F)F (stereo not given)
30.3 µM, […]
  Percent Effect: 16.74%

## COc1ccccc1CNCc1nn(-c2ccccc2)c2c1CCC2
30.3 µM, […]
  Percent Effect: 72.37%

## CC[C@@H]1N(Cc2ccoc2)CCC[C@]12CCC(=O)N2CCOC.O=C(O)C(F)(F)F
30.3 µM, […]
  Percent Effect: -8.415%

## COc1ccc(-c2cc(CNc3ncnc4c3CCNCC4)no2)cc1
30.3 µM, […]
  Percent Effect: 66.16%

## COc1ccc(CN2C[C@@H](CN(C)C)[C@@H](CO)C2)cc1OC
30.3 µM, […]
  Percent Effect: 51.5%

## COCCCNC(=O)Cc1nc(-c2ccncc2)n[nH]1
30.3 µM, […]
  Percent Effect: -25.69%

## Cc1noc([C@@]23CCO[C@@H]2CCN(C(=O)C2CCOCC2)C3)n1
30 µM, 30.03 µM
  Percent Effect: -29.55%

## CCNC(=O)C1CCCN(c2ccc3ccc(F)cc3n2)C1 (stereo not given)
30.3 µM, […]
  Percent Effect: 4.617%

## N#Cc1ccc(CN2C(=O)c3ccccc3CS2(=O)=O)cc1
30.3 µM, […]
  Percent Effect: -16.87%

## CCn1c(N)nc2cc(C(=O)NCCc3ccncc3)cnc21
30.3 µM, […]
  Percent Effect: 62.87%

## CC(=O)N1CCC2(CC1)CC(C(C)C)=NO2
30.3 µM, […]
  Percent Effect: -2.802%

## O=C(Cc1ccccc1)NC[C@H]1Cn2ccnc2CO1
30.3 µM, […]
  Percent Effect: 5.132%

## O=C(NC1CC1)C1CCc2nnc(-c3cccc(C(F)(F)F)c3)n21 (stereo not given)
30.3 µM, […]
  Percent Effect: 10.31%

## Cc1ncc(C)c(N2CCCC(CO)(Cc3cccc(Cl)c3)C2)n1 (stereo not given)
30 µM, 30.03 µM
  Percent Effect: 20.29%

## c1ccc(OCCCNCc2cccs2)nc1
30.3 µM, […]
  Percent Effect: 58.66%

## Cc1nnc(N2CCO[C@H]3[C@@H](OCc4ccccn4)CC[C@@H]32)s1.O=C(O)C(F)(F)F.O=C(O)C(F)(F)F
30.3 µM, […]
  Percent Effect: -5.183%

## CCCc1noc(C2CC(=O)N(CCN(C)C)C2)n1 (stereo not given)
30.3 µM, […]
  Percent Effect: 24.39%

## CC(Nc1nc(-c2ccncc2)nc2c1CCNC2)c1ccccc1 (stereo not given)
30.3 µM, […]
  Percent Effect: 41.34%

## O=C(CN(Cc1cccc(F)c1)CC1CCCO1)N1CCCC1 (stereo not given)
30.3 µM, […]
  Percent Effect: -8.596%

## Nc1cc(N2CCCC(COc3ccc(F)cc3)C2)ncn1 (stereo not given)
30.3 µM, […]
  Percent Effect: 1.04%

## Cn1ccnc1C(=O)NC[C@@H]1OC[C@H]2CN(CC3CC3)CC[C@H]21.O=C(O)C(F)(F)F
30.3 µM, […]
  Percent Effect: 33.21%

## Cn1cc(C2CN(C(=O)Cc3coc(-c4ccccc4)n3)CCO2)cn1 (stereo not given)
30.3 µM, […]
  Percent Effect: 1.481%

## COc1ccccc1CCN(C)C(=O)NC(C)c1nncn1C (stereo not given)
30 µM, 30.03 µM
  Percent Effect: 13.36%

## COc1cc(CN2CCC(COCc3ccccc3)CC2)cc(OC)c1
30.3 µM, […]
  Percent Effect: 11.79%

## CCc1ccc(Cn2nccc2NC(=O)C2CCS(=O)(=O)C2)cc1 (stereo not given)
30.3 µM, […]
  Percent Effect: 28.09%

## COc1ccc(-c2nnc([C@H]3CCN(C4CCC4)C3)o2)cc1
30.3 µM, […]
  Percent Effect: 5.132%

## O=C(c1ccc(Cn2ccccc2=O)o1)N1CCSCC1
30 µM
  Percent Effect: 34.1%

## c1ccc(-c2nc3c(c(NCCn4ccnn4)n2)CCNCC3)nc1
30.3 µM, […]
  Percent Effect: 12.83%

## Cc1nc2c(c(NCC3Cc4ccccc4CN3C)n1)CCNCC2 (stereo not given)
30.3 µM, […]
  Percent Effect: 11.22%

## Cc1nc2c(c(NCC(O)c3ccccc3Cl)n1)CCNCC2 (stereo not given)
30.3 µM, […]
  Percent Effect: 52.68%

## Cc1nc2c(c(NCc3ccc(-c4ccccn4)s3)n1)CCNCC2
30.3 µM, […]
  Percent Effect: 74.83%

## Cc1nc2c(c(NC3CCN(Cc4ccccc4)CC3)n1)CCNCC2
30.3 µM, […]
  Percent Effect: 8.424%

## Cc1nc2c(c(NCc3nc4ccccc4s3)n1)CCNCC2
30.3 µM, […]
  Percent Effect: 11.81%

## Cc1nc2c(c(NCC(c3ccccc3C)N(C)C)n1)CCNC2 (stereo not given)
30.3 µM, […]
  Percent Effect: 37.15%

## Cc1nc2c(c(NCc3cc4ccccc4s3)n1)CCNCC2
30.3 µM, […]
  Percent Effect: 99.76%

## c1ccc(-c2nc3c(c(NCCn4cccc4)n2)CCNCC3)nc1
30.3 µM, […]
  Percent Effect: 4.707%

## COC[C@@]12CCC[C@@H]1CN(C(=O)CN(C)C)C2.O=C(O)C(F)(F)F
30.3 µM, […]
  Percent Effect: 2.882%

## CCc1cnc(CCNC(C)CC(=O)Nc2cccc(C)c2C)s1 (stereo not given)
30.3 µM, […]
  Percent Effect: 0.8494%

## COCC1CN(Cc2cccc(C#N)c2)Cc2nccn2C1 (stereo not given)
30.3 µM, […]
  Percent Effect: 20.19%

## CNC[C@H]1CC[C@H](c2cc(CN(C)S(=O)(=O)N(C)C)n(C)n2)CC1.Cl
30.3 µM, […]
  Percent Effect: 29.88%

## COCC1CC2(CCN(C(=O)c3ccc(C)nc3)CC2)CO1.O=C(O)C(F)(F)F (stereo not given)
30.3 µM, […]
  Percent Effect: 25.55%

## CN(C)[C@@H]1CCN(C(=O)NC2CCCC2)[C@H]1Cc1cnn(C)c1.O=C(O)C(F)(F)F
30 µM, 30.03 µM
  Percent Effect: 11.61%

## Cc1cc(N2CCC(c3nccn3Cc3cscn3)CC2)ccn1
30.3 µM, […]
  Percent Effect: -14.56%

## CN(C)S(=O)(=O)NCc1nc(-c2cccc(F)c2)c(-c2ccccn2)[nH]1
30.3 µM, […]
  Percent Effect: 3.232%

## COCC(C)NCc1nc(-c2ccc(C)cc2)c(-c2ccccn2)[nH]1 (stereo not given)
30.3 µM, […]
  Percent Effect: 71.58%

## Cc1ccc(-c2nc(CNC(C)CCO)[nH]c2-c2ccccn2)cc1 (stereo not given)
30.3 µM, […]
  Percent Effect: 67.9%

## Cc1cnn(CC(C)NCc2nc(-c3ccccn3)no2)c1 (stereo not given)
30.3 µM, […]
  Percent Effect: 2.286%

## Cc1ccc(-c2nc(CNS(=O)(=O)N(C)C)[nH]c2-c2ccccn2)cc1
30.3 µM, […]
  Percent Effect: 30.48%

## COCc1ccc(C(=O)N2CCOCC2c2ccc(C)o2)cc1 (stereo not given)
30.3 µM, […]
  Percent Effect: 18.1%

## O=C(O)C(F)(F)F.c1ccc(C[C@H]2CN(C3CCOCC3)CC[C@H]2OCC2CC2)cc1
30.3 µM, […]
  Percent Effect: 14.89%

## O=C(COc1coc(CN2CCCCCC2)cc1=O)c1ccccc1
30 µM, 30.03 µM
  Percent Effect: 12.38%

## Cc1cc(C)c2c(NCC3(O)CCCCC3)ncnc2n1
30.3 µM, […]
  Percent Effect: -4.66%

## CC(c1c(F)cccc1F)N1CCN(Cc2nccn2C)CC1 (stereo not given)
30.3 µM, […]
  Percent Effect: 28.44%

## O=C(N1CCCC1)N1CCc2ncnc(C3CCOC3)c2CC1 (stereo not given)
30 µM, 30.03 µM
  Percent Effect: -0.6847%

## CN(Cc1cc2cc(F)ccc2[nH]1)C(=O)C1CC(=O)N(C(C)(C)C)C1 (stereo not given)
30.3 µM, […]
  Percent Effect: 55.15%

## CN(Cc1cc2cc(F)ccc2[nH]1)C(=O)C1CC(=O)N(C2CC2)C1 (stereo not given)
30.3 µM, […]
  Percent Effect: 14.52%

## CCN1CC(C(=O)N(C)Cc2cc3cc(F)ccc3[nH]2)CC1=O (stereo not given)
30.3 µM, […]
  Percent Effect: 16.63%

## COC(=O)c1ccc(F)c(Cn2nc(C)cc2C)c1
30.3 µM, […]
  Percent Effect: 38.02%

## O=S(=O)(NC(CO)Cc1c[nH]c2ccccc12)c1cncc(F)c1 (stereo not given)
30.3 µM, […]
  Percent Effect: 19.78%

## Cc1ccc(C(=O)N2CCc3c(COCC4CC4)cncc3C2)o1
30.3 µM, […]
  Percent Effect: -21.23%

## COCc1nc(CNc2cccc(-c3csc(C)n3)c2)cs1
30.3 µM, […]
  Percent Effect: -17.78%

## COCc1nc(CNc2cccc(-c3ncon3)c2)cs1
30.3 µM, […]
  Percent Effect: 70.63%

## COCc1nc(CNc2cccc(-c3nc(C)c(C)o3)c2)cs1
30.3 µM, […]
  Percent Effect: 3.012%

## N#Cc1nccnc1NC1CCN(c2ccccc2Br)C1 (stereo not given)
30.3 µM, […]
  Percent Effect: -7.134%
